DAGLB inhibitor: DAGLB lipase inhibitors, primary screen, biochemical, fluorescence, HTS | inhibition, % at 5.17 µM | AID 504411, 2011 | actives 0.059% (n = 340,000) | HEK293T DAGLB membrane lysate, EnzChek fluorogenic substrate | Diacylglycerol lipase-beta (Homo sapiens), Q8NCG7; in the data active = inhibition above about 34%
hiPSC survival: enhancers of single-cell hiPSC survival, primary screen, ATPlite luminescence | 100% = ROCK inhibitor wells, 0% = DMSO | survival enhancement, % at 20 µM | actives 0.044% (n = 360,000) | AID 602274, 2012; in the data active = survival enhancement above about 18%;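 note: cells exposed to compounds for 16 hours before the ATP read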
ANO1 activ: TMEM16A chloride channel activators or potentiators, primary screen, cell-based, HTS | HEK293 TMEM16A/YFP-H148Q/I152L, iodide quench fluorescence; stronger effect = lower value | B-score at 10 µM | actives 0.3% (n = 340,000) | AID 623877, 2012;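 active = fluorescence-ratio B-score plate-corrected deviation score at least 3 library SD below zero, with starting fluorescence score within 5 deviations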;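 note: channel opened by trigger with iodide after compound preincubation; score built on the fluorescence ratio of max minus min over baseline; more negative score means more quench and so TMEM16A activation or potentiation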
ABCB6 inh 2: ABCB6 transporter inhibitors, primary screen, K562-ABCB6 cells, flow cytometry, MLPCN library; fluorescence ratio to DMSO, % at 10 µM; ATP-binding cassette sub-family B member 6 (Homo sapiens), Q9NP58; K562-ABCB6 porphyrin accumulation, 1 h; stronger effect = lower value; actives 0.19% (n = 360,000); AID 602162, 2011;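 active = fluorescence ratio to DMSO below 75%, the collection mean minus 3 SD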;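 note: signal is porphyrin accumulated inside mitochondria; lower ratio means ABCB6 inhibition with less porphyrin fluorescence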
TMEM16A inh: TMEM16A chloride channel inhibitors, primary screen, cell-based, HTS | actives 1.2% (n = 310,000) | AID 588511, 2011 | HEK293 TMEM16A/YFP iodide influx fluorescence, ionomycin | normalized B-score (activity score, 25-100; higher = stronger inhibition) at 10 µM | Anoctamin-1 (Mus musculus), Q8BHY3;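 active = ratio plate-corrected score three or more library SD toward inhibition, starting fluorescence score within five deviations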;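 note: score derived from kinetic fluorescence span divided by baseline fluorescence per well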
Each line names hits and unclear results; the compound was inactive in the other large screens. Sampled rows, rich in hits. Any-hit rate of the full collection: about 1.5%.

COc1ccccc1NS(=O)(=O)c1ccc(C)c(NC(=O)C2CCCO2)c1 (stereo unspecified)	none (no result: TMEM16A inh)
CCc1nc2ccc(C(=O)NCCOc3ccc(OC)cc3)cn2c1N(C)C(=O)C1CCCCC1	none (no result: DAGLB inhibitor, ANO1 activ, TMEM16A inh)
CCc1ccccc1NC(=O)c1cccc(NC(=O)/C=C/c2ccco2)c1	TMEM16A inh 25
O=C(Cc1cn2ccsc2n1)NCCc1ccc(F)cc1	ANO1 activ -48.8
CCOC(=O)C1(CCOc2ccccc2)CCN(Cc2ccc(-n3cccn3)cc2)CC1	TMEM16A inh 25
CC(C)(C)NC(=O)Cn1nnc(-c2ccccc2NC(=O)c2cnccn2)n1	hiPSC survival 22
NC(=O)Nc1ccc(C(=O)OCC(=O)Nc2sccc2C(N)=O)cc1	none (no result: TMEM16A inh)
CCN1C/C(=C/c2cccc([N+](=O)[O-])c2)C(=O)/C(=C/c2cccc([N+](=O)[O-])c2)C1	hiPSC survival 38.4
COc1ccc(CCNC(=O)C2CCC(=O)N(C3CCCCCC3)C2)cc1 (stereo unspecified)	none
COc1ccc(/C=N/NC(=O)c2cc(Br)ccc2O)cc1Cn1cc(Cl)cn1	TMEM16A inh 100
Cc1cc(C(C#N)c2ccc(Cl)cc2)c(Cl)cc1NC(=O)c1cc(I)cc(I)c1O (stereo unspecified)	TMEM16A inh 100
O=C(COc1ccccc1Br)c1ccc2c(c1)OCO2	none
Cc1nn(CC(=O)c2ccc3c(c2)OCCO3)c(=O)c(C#N)c1C	none (no result: TMEM16A inh)
Cc1cc(C)cc(OCC(=O)OCC(=O)N(C)CC(=O)Nc2ccc(F)cc2)c1	none
COc1ccc(C(=O)NC2CCN(Cc3ccccc3)C2)cc1S(=O)(=O)N1CCOCC1 (stereo unspecified)	none (no result: TMEM16A inh)
CCCCN(CC)CCNC(=O)c1cc2cc3ccc(Cl)cc3nc2o1	none
COC(=O)[C@@]1(Cc2ccc(F)cc2)[C@H]2c3cc(C(=O)N(C)C)n(CCCNc4ncc(C(F)(F)F)cc4Cl)c3C[C@H]2CN1C(=O)c1ccccc1	none (no result: DAGLB inhibitor, ANO1 activ, TMEM16A inh)
COc1ccc(SCC(=O)c2cc(C)c(OC(=S)N(C)C)c(C)c2)cc1	TMEM16A inh 25
CCCCOc1ccc(S(=O)(=O)Nc2cc(OC)ccc2OC)cc1	TMEM16A inh 25
C=CCN1C(=O)/C(=c2\sc3nc(=O)c(Cc4ccc(OC)c(OC)c4)nn3c2=O)c2ccccc21	ABCB6 inh 2 11.0 (no result: DAGLB inhibitor)
O=c1[nH]c(C(Cl)Cl)nc2sc3c(c12)CCN(Cc1ccccc1)C3	none
COc1ccc(C(=O)Nn2c(CC(C)C)nc3cc(Cl)ccc3c2=O)c(OC)c1	none
CCOC(=O)/C(=C\c1cccnc1)C(=O)c1cc(C(C)=O)c(Nc2ccccc2)s1	ANO1 activ -11, TMEM16A inh 25
COc1ccc(C(CCNCc2ccc(OC(C)C)cc2)c2ccccc2OC)cc1 (stereo unspecified)	TMEM16A inh 25
CCOC(=O)C1(CCCc2ccccc2)CCN(C(=O)CSC)CC1	none
CCOc1ccc(NC(=O)CN(C)C(=O)c2cc3c(s2)CCC3)cc1OCC	none (no result: ANO1 activ, TMEM16A inh)
COc1ccc(C(=O)NNC(=S)NC(=O)c2ccc(Cl)cc2)cc1	TMEM16A inh 100 (no result: DAGLB inhibitor, hiPSC survival, ABCB6 inh 2)
O=[N+]([O-])c1cc(C(F)(F)F)ccc1NCCNC(=S)Nc1ccc(Cl)cc1	TMEM16A inh 100
O=C(COc1ccc(Cl)cc1Cl)NCCN1CCCC1	none (no result: ANO1 activ, TMEM16A inh)
Cc1cccn2c(=O)nc(SCC(=O)NCc3ccccc3)nc12	none
Oc1c(Br)cc(Br)c(/C=N/n2c(-c3ccccc3)n[nH]c2=S)c1Br	TMEM16A inh 100
COc1ccccc1CNc1cc(CSc2ccc(Cl)cc2)nc(C)n1	TMEM16A inh 25
Cc1ccc([C@@H]2C[C@H]3[C@@H](CN2S(=O)(=O)c2ccc(Cl)cc2)C(=O)C[C@@H](c2cccc4ccccc24)N3S(=O)(=O)c2ccc(C)cc2)cc1	none (no result: ANO1 activ, TMEM16A inh)
O=c1[nH]c(-[n+]2ccccc2)c(/C=N/NC([S-])=Nc2ccccc2)s1	none
C=CCN1C(=O)/C(=c2\sc3nc(=O)c(Cc4ccccc4)nn3c2=O)c2ccccc21	none (no result: DAGLB inhibitor)
CC(Sc1nnc(CNC(=O)c2ccco2)n1C)C(=O)Nc1nccs1 (stereo unspecified)	none
CN(C)c1ncc(C2=C(Cl)C(=O)C(N3CCCC3)=C(Cl)C2=O)s1	TMEM16A inh 100
O=C(CCNS(=O)(=O)c1ccccc1C(F)(F)F)NC1CCCCCC1	none (no result: TMEM16A inh)
O=C(NC1CCCC1)c1ccc(COCC(F)(F)F)o1	none
COc1cc(C)c(S(=O)(=O)NCc2ccc3c(c2)OCO3)cc1C	ABCB6 inh 2 71
Cc1ccc(NC(=O)COc2ccccc2)cc1S(=O)(=O)N1CCCCCC1	TMEM16A inh 25
CC(C)NC(=O)C1(C)CCN1Cc1cccc(Cl)c1 (stereo unspecified)	none (no result: DAGLB inhibitor, ANO1 activ, TMEM16A inh)
COc1cccc(CNc2cc(CSc3ccc(Cl)cc3)nc(C)n2)c1	TMEM16A inh 100
CCN(CC)C(=O)c1ncn2c1C(=O)N(C)CC2	none (no result: DAGLB inhibitor, ANO1 activ, TMEM16A inh)
CC(=O)NCCNC(=O)c1ccc(NC2=NC3CS(=O)(=O)CC3S2)cc1 (stereo unspecified)	ANO1 activ -12.1
COc1ccc(CCNC(=O)CCC(=O)N2CCOc3ccc(C)cc32)cc1OC	none
CC(=O)Nc1sc(C)c(C)c1C(=O)OCC(=O)N(CC(C)C)c1c(N)n(Cc2ccccc2)c(=O)[nH]c1=O	ANO1 activ -6.6
O=C1NC[C@H](CCCCN2CCN(CC3CCCCC3)C(=O)C2=O)N(Cc2ccccc2)C1=O	none (no result: DAGLB inhibitor, ANO1 activ, TMEM16A inh)
O=C(Nc1ccc(Cl)cc1)Nc1nnc(-c2ccncc2)s1	none
COc1ccc(CN2CCNC(=O)C2CC(=O)N2CCCN(C(C)=O)CC2)cc1OC (stereo unspecified)	none
CC(=O)c1cccc(NC(=O)C2Cc3c(-c4ccccc4Oc4ccccc4)ccnc3O2)c1 (stereo unspecified)	none (no result: DAGLB inhibitor, ANO1 activ, TMEM16A inh)
CCN1C(c2ccccc2)=C(c2ccccc2)S/C1=C\C=C1/SC(=S)N(C)C1=O	none
CCOC(=O)C1(CCCc2ccccc2)CCN(CCCn2cccn2)CC1	none
O=C(N/N=C/c1cc(Br)c(O)c(Br)c1)c1cc2c(ccc3ccccc32)o1	TMEM16A inh 100
Cc1nc(Nc2ccc(S(N)(=O)=O)cc2)sc1C(=O)Nc1ccccc1	ANO1 activ -8.9
NS(=O)(=O)c1ccc(CCNC(=O)c2ccc(Cl)c(S(=O)(=O)NCc3ccco3)c2)cc1	none (no result: TMEM16A inh)
O=[N+]([O-])c1cc(Br)c(O)c(/C=N/Nc2nnnn2-c2cccc3ccccc23)c1	TMEM16A inh 100
Cc1[nH]n(-c2ccccc2)c(=O)c1C(C[N+](=O)[O-])c1ccc(Br)cc1 (stereo unspecified)	TMEM16A inh 25
Nc1cccc(Nc2nc(OC(C(F)(F)F)C(F)(F)F)nc(OC(C(F)(F)F)C(F)(F)F)n2)c1	TMEM16A inh 100
CC1CCN(S(=O)(=O)c2cccc(S(=O)(=O)N3CCCC3)c2)CC1	none
CCn1c(=O)c2c(n3cnnc13)-c1ccccc1CC21CCCCC1	ANO1 activ -9.62
O=C(CSCc1ccc(Cl)cc1)Nc1cc([N+](=O)[O-])ccc1O	none
COc1ccc(CNCCC(c2ccc(OC)cc2)c2ccccc2OC)cc1 (stereo unspecified)	none

High-throughput results (PubChem BioAssay)
